# Inconclusive results are not listed. Calls of active or inactive are those of the source. Unless noted, no stated cut-off is given here; in the data, active means inhibition above about 80%; inactive means the rest.
# Experiments:
# [1] = viability loss in pontine glioma line – cell-based, JHH-DIPG-1, MIPE4.0, CellTiter-Glo, qHTS, dose response (AID 1347062; cut-off not given, nearly all actives have AC50 up to about 27 µM;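 on AC50: cells exposed to compound for two days before readout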); conditions: JHH-DIPG-1 viability, CellTiter-Glo ATP luminescence
# [2] = viability loss in pontine glioma line – cell-based, SU-DIPG-IV, MIPE4.0, CellTiter-Glo, qHTS, dose response (AID 1347063; cut-off not given, nearly all actives have AC50 up to about 30 µM;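 further: compound exposure lasted 48 hours before the viability readout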); conditions: CellTiter-Glo ATP luminescence
# [3] = viability loss in pontine glioma line – cell-based, SU-DIPG-XIII, MIPE5.0, CellTiter-Glo, qHTS, dose response (AID 1347064; cut-off not given, nearly all actives have AC50 up to about 23 µM;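 on AC50: cells exposed to compound for 48 hours before the viability read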); conditions: CellTiter-Glo ATP luminescence
# [4] = viability loss in pontine glioma line – cell-based, SU-DIPG-XXV, MIPE5.0, CellTiter-Glo, qHTS, dose response (AID 1347065; cut-off not given, nearly all actives have AC50 up to about 26 µM;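 further: cells exposed to compound for 48 hours before ATP readout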); conditions: CellTiter-Glo ATP luminescence
# [5] = JHH-DIPG-1 glioma cell viability, MIPE5.0 library, CellTiter-Glo luminescence, qHTS (AID 1347067; cut-off not given, nearly all actives have AC50 up to about 26 µM;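 further: cells exposed to compound for 48 hours before readout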); conditions: JHH-DIPG-1 glioma viability, CellTiter-Glo ATP luminescence
# [6] = growth inhibition of DIPG cells – cell-based, MIPE5.0 library, qHTS (AID 1347068; cut-off not given, nearly all actives have IC50 up to about 30 µM); conditions: SU-DIPG-XXV viability
# [7] = viability loss with induced miR-34 in A549 – imaging, A549 dox-inducible miR-34, nuclei and caspase counts, primary screen (AID 1347080;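 active means compounds whose cell count with miR-34 switched on is under 0.7 times the count with it off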); conditions: A549 miR-34 inducible, Hoechst nuclei count, 48 h
# [8] = MELAS cybrid and Rieske KO viability enhancers – cell-based, MELAS cybrids, Rieske KO mouse fibroblasts, CellTiter-Glo, primary screen (AID 1508586;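 active means mean z-score across replicates of 1.96 or higher in either the MELAS or the Rieske mutant cell line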;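 further: z relative to plate mean and SD of compound and empty wells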); conditions: low glucose
# [9] = galactose survival enhancers in mitochondrial complex I cybrids – cell-based, galactose medium, ATP luminescence, primary screen (AID 1645843;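 active means z-score of at least 1.8 in each of two replicates, scored against plate mean and spread of sample wells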;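 further: positive z means more ATP and so rescue of galactose-driven cybrid death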); conditions: complex I mutant cybrid cells, 72 h, stronger effect = higher value
# [10] = viability loss in pontine glioma line – cell-based, SU-DIPG-XIII, MIPE4.0, CellTiter-Glo, qHTS, dose response (AID 1347061; cut-off not given, nearly all actives have AC50 up to about 37 µM;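 further: cells exposed to compound for 48 hours before readout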); conditions: CellTiter-Glo ATP luminescence
# [11] = growth inhibition of DIPG cells – cell-based, MIPE4.0 library, CellTiter-Glo luminescence, qHTS (AID 1347066; cut-off not given, nearly all actives have AC50 up to about 30 µM;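 further: cells exposed to compound for 48 hours before readout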); conditions: SU-DIPG-VI viability, CellTiter-Glo ATP luminescence
# [12] = growth inhibition, single agent or in combination, cell-based, chromothripsis tumors, cisplatin or BGB combos (AID 1671449); conditions: LFS_MB_P medulloblastoma cells;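 further: cells exposed for 96 hours; 0% = vehicle DMSO and 100% = killing by high DMSO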
# [13] = growth inhibition, single agent and combos, cell-based, chromothripsis tumors, cisplatin or BGB combos (AID 1671450); conditions: HDN33 neuroblastoma cells, stronger effect = higher value;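 further: cells exposed to compound for four days; 0% = vehicle DMSO and 100% = cell killing by high DMSO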
# [14] = growth inhibition, single agents and combos, ICB984, cell-based, cisplatin or BGB combos, synergistic combos for chromothripsis tumors (AID 1671451; call rule not given here;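 further: cells exposed for 96 hours before readout; 0% = vehicle DMSO and 100% = killing by high DMSO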); conditions: ICB984 medulloblastoma cells, drug combinations, stronger effect = higher value
# [15] = growth inhibition, single agents and combos, LFS_MB_1R, cell-based, cisplatin or BGB combos, synergistic combos for chromothripsis tumors (AID 1671452); conditions: LFS_MB_1R medulloblastoma cells, stronger effect = higher value;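 further: cells exposed for 96 hours before readout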
# [16] = growth inhibition, single agents and combos, HTB85, cell-based, BGB or cisplatin IC20 combos, synergistic combos for chromothripsis tumors (AID 1671453); conditions: HTB85 osteosarcoma cells, drug combinations, stronger effect = higher value;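 further: cells exposed for 96 hours before readout; 0% = vehicle DMSO and 100% = high DMSO killing control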
# [17] = growth inhibition, single agents and combos, CRL2098, cell-based, BGB or cisplatin IC20 combos, synergistic combos for chromothripsis tumors (AID 1671454); conditions: CRL2098 osteosarcoma cells, drug combinations, stronger effect = higher value;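 further: cells exposed for 96 h before readout; 0% = vehicle DMSO and 100% = killing by high DMSO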
# [18] = growth inhibition, single agents and combos, HD-MB03, cell-based, BGB or cisplatin IC20 combos, synergistic combos for chromothripsis tumors (AID 1671455; in the data active means inhibition above about 83%;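 further: 0% = vehicle DMSO and 100% = high DMSO as cytotoxic control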); conditions: HD-MB03 medulloblastoma cells, stronger effect = higher value
# [19] = growth inhibition, single agents and combos, UWB1.289, cell-based, BGB or cisplatin combos, synergistic combos for chromothripsis tumors (AID 1671456); conditions: UWB1.289 ovarian carcinoma cells, stronger effect = higher value;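 further: cells exposed to compound for four days; 0% = vehicle DMSO and 100% = killing by high DMSO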
# [20] = growth inhibition, single agents and combos, LFS_MB_2R, cell-based, cisplatin combos, synergistic combos for chromothripsis tumors (AID 1671457); conditions: LFS_MB_2R medulloblastoma cells, stronger effect = higher value;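 further: cells exposed to compound for four days before readout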
# [21] = growth inhibition, MDA-MB-436, cell-based, BGB or cisplatin combos, synergistic combos for chromothripsis tumors (AID 1671458; call rule not given here;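 further: cells exposed for 96 hours; 0% = vehicle DMSO and 100% = killing by high DMSO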); conditions: MDA-MB-436 breast carcinoma growth inhibition, drug combinations, stronger effect = higher value
# [22] = UWB1.289_BRCA1 ovarian cancer growth, cell-based, BGB or cisplatin combinations (AID 1671459); conditions: UWB1.289 BRCA1 ovarian carcinoma, drug combinations, stronger effect = higher value
# [23] = drug combination toxicity in non-malignant astrocytes – cell-based, BGB or cisplatin IC20 combos, cytotoxicity control for chromothriptic childhood tumor combination screen (AID 1671460); conditions: Human astrocytes, viability inhibition, drug combinations, at 0.5 µM, stronger effect = higher value;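 further: cells exposed to compounds for 96 hours before viability readout; 0% = vehicle and 100% = killing control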
# [24] = BT084 cell growth, single and combined drugs, ICGC_MB145, cisplatin and BGB IC40 combos (AID 1671461); conditions: BT084 medulloblastoma cells, drug combinations, stronger effect = higher value;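 further: cells exposed to drugs for 96 hours; 0% = vehicle DMSO and 100% = high DMSO full killing control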
# [25] = RCMB18 cell growth, single agent and combined, cisplatin and BGB IC40 combos (AID 1671462); conditions: RCMB18 medulloblastoma cells, stronger effect = higher value;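 further: cells exposed to compound for four days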
# [26] = CRL1545 cell growth, single agent and combined, cisplatin and BGB IC20 combos (AID 1671464); conditions: CRL1545 osteosarcoma cells, stronger effect = higher value;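 further: cells exposed to compound for 96 hours before readout; 0% = vehicle DMSO and 100% = high DMSO killing control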
# [27] = measured here: relative caspase fold change +Dox/-Dox
# [28] = measured here: total cells with miR-34 induction, stronger effect = lower value
# [29] = measured here: total cells without miR-34 induction
# [30] = MELAS cybrid survival, CellTiter-Glo 48 h, stronger effect = higher value
# [31] = Rieske KO mouse fibroblast survival, CellTiter-Glo 72 h
# [32] = measured here: combination with BGB IC40, at 0.05 µM
# [33] = measured here: with BGB IC20 combination, at 0.5 µM
# [34] = measured here: with cisplatin IC20 combination, at 0.5 µM
# [35] = measured here: combination with cisplatin, at 0.5 µM
# [36] = measured here: combination with cisplatin, at 5 µM
smiles,measurement,setting,value
CN1CCN(c2ccc([N+](=O)[O-])c3no[n+]([O-])c23)CC1,AC50,[1],23.5 µM (active)
same,AC50,[2],16.6 µM (active)
same,AC50,[3],16.6 µM (active)
same,AC50,[4],18.6 µM (active)
same,AC50,[5],23.5 µM (active)
same,outcome,[6],inactive
C[C@](O)(CS(=O)(=O)c1ccc(F)cc1)C(=O)Nc1ccc(C#N)c(C(F)(F)F)c1,AC50,[1],2.35 µM (active)
same,AC50,[2],1.66 µM (active)
same,fold change,[7]; stronger effect = lower value,0.814 (inactive)
same,fold change,[7]; [27],0.512
same,cell count,[7]; [28],7480
same,cell count,[7]; [29],9190
same,z-score,[8]; [30],0.389 (inactive)
same,z-score,[8]; [31],-0.102
same,z-score,[9],-0.71 (inactive)
COC[C@H]1OC(=O)c2coc3c2[C@@]1(C)C1=C(C3=O)[C@@H]2CC[C@H](O)[C@@]2(C)C[C@H]1OC(C)=O,AC50,[10],16.6 µM (active)
same,AC50,[2],1.18 µM (active)
same,AC50,[3],9.34 µM (active)
same,AC50,[4],1.66 µM (active)
same,AC50,[11],14.8 µM (active)
same,AC50,[5],5.9 µM (active)
same,outcome,[6],inactive
O=C1CCC[C@@H]2[C@H]3CCCN4CCC[C@@H](CN12)[C@@H]34,outcome,[10],inactive
same,outcome,[1],inactive
same,outcome,[2],inactive
same,outcome,[11],inactive
same,inhibition,"[12]; at 0.5 µM, stronger effect = higher value",-20.9% (inactive)
same,inhibition,"[12]; measured here: combination with BGB IC20, at 0.005 µM",-26.5%
same,inhibition,"[12]; measured here: combination with BGB IC40, at 0.005 µM",-23%
same,inhibition,[12]; [32],-17%
same,inhibition,"[12]; measured here: combination with cisplatin, at 0.5 µM, stronger effect = higher value",-27.3%
same,inhibition,"[12]; measured here: combination with cisplatin, at 5 µM, stronger effect = higher value",64.5%
same,inhibition,"[13]; BGB combo, at 5 µM",59.7%
same,inhibition,[13]; at 0.5 µM,6.84% (inactive)
same,inhibition,"[13]; cisplatin combo, at 5 µM",52.4%
same,inhibition,[13]; [33],-9.69%
same,inhibition,[13]; [34],11.1%
same,inhibition,"[13]; single agent, at 5 µM",48.2%
same,inhibition,"[14]; BGB IC20 combo, at 0.005 µM",5.19%
same,inhibition,"[14]; BGB IC40 combo, at 0.005 µM",0.771%
same,inhibition,"[14]; BGB IC40 combo, at 0.05 µM",63.2%
same,inhibition,[14]; at 0.5 µM,-0.41% (inactive)
same,inhibition,"[14]; cisplatin combo, at 0.05 µM",61.6%
same,inhibition,"[14]; cisplatin combo, at 0.5 µM",2.95%
same,inhibition,"[14]; cisplatin combo, at 5 µM",-10%
same,inhibition,"[14]; measured here: 5 uM single agent, at 5 µM",1.92%
same,inhibition,[15]; at 0.5 µM,12.9% (inactive)
same,inhibition,[15]; [32],-3.79%
same,inhibition,[15]; [35],12.5%
same,inhibition,[15]; [36],79.4%
same,inhibition,[16]; at 0.5 µM,0.28% (inactive)
same,inhibition,"[16]; measured here: with BGB IC20, at 0.5 µM",0.562%
same,inhibition,"[16]; measured here: with BGB IC20, at 5 µM",39.5%
same,inhibition,"[16]; measured here: with cisplatin IC20, at 0.5 µM",-4.39%
same,inhibition,"[16]; measured here: with cisplatin IC20, at 5 µM",33.8%
same,inhibition,"[16]; single agent, at 5 µM",15.4%
same,inhibition,[17]; at 0.5 µM,11.9% (inactive)
same,inhibition,"[17]; measured here: combination with BGB at IC20, at 0.5 µM",-8.11%
same,inhibition,"[17]; measured here: combination with cisplatin at IC20, at 0.5 µM",39.2%
same,inhibition,[18]; at 0.5 µM,2.42% (inactive)
same,inhibition,"[18]; measured here: combo with BGB at IC20, at 0.5 µM",3.91%
same,inhibition,"[18]; measured here: combo with cisplatin at IC20, at 0.5 µM",-1.67%
same,inhibition,[19]; at 0.5 µM,2.22% (inactive)
same,inhibition,"[19]; measured here: inhibition with BGB combination, at 0.05 µM",4.13%
same,inhibition,"[19]; measured here: inhibition with cisplatin combination, at 0.05 µM",1.55%
same,inhibition,[20]; at 0.5 µM,0.58% (inactive)
same,inhibition,[20]; [35],8.66%
same,inhibition,[20]; [36],60.9%
same,inhibition,[21]; at 0.5 µM,-3.03% (inactive)
same,inhibition,"[21]; measured here: BGB combination, at 0.5 µM",-5.75%
same,inhibition,"[21]; measured here: BGB combination, at 5 µM",1.19%
same,inhibition,"[21]; measured here: cisplatin combination, at 0.5 µM",-10.4%
same,inhibition,"[21]; measured here: cisplatin combination, at 5 µM",1.01%
same,inhibition,"[22]; BGB combination, concentration series, at 5 µM",24%
same,inhibition,[22]; at 0.5 µM,2.45% (inactive)
same,inhibition,"[22]; cisplatin combination, concentration series, at 5 µM",16.1%
same,inhibition,[23],2.72% (inactive)
same,inhibition,[23]; measured here: combo with BGB IC20,3.13%
same,inhibition,[23]; measured here: combo with cisplatin IC20,4.87%
same,inhibition,[24]; at 0.5 µM,3.62% (inactive)
same,inhibition,"[24]; cisplatin combination, at 0.5 µM",3.61%
same,inhibition,"[24]; cisplatin combination, at 5 µM",62.6%
same,inhibition,"[24]; measured here: BGB IC40 combination 0.05 uM, at 0.05 µM",-11%
same,inhibition,"[24]; single agent, at 5 µM",75.7%
same,inhibition,[25]; at 0.5 µM,-5.51% (inactive)
same,inhibition,"[25]; cisplatin combo, at 5 µM",33.7%
same,inhibition,"[25]; measured here: BGB IC40 combination, at 0.05 µM",-15.6%
same,inhibition,[25]; [35],-27.9%
same,inhibition,"[25]; single agent, at 5 µM",31.3%
same,inhibition,[26]; at 0.5 µM,8.42% (inactive)
same,inhibition,[26]; [33],-16.4%
same,inhibition,[26]; [34],19.6%
same,inhibition,"[26]; single agent, at 0.05 µM",-32.9%
same,inhibition,"[26]; single agent, at 5 µM",-58%
CC(C)(O)C(=O)Nc1ccc([N+](=O)[O-])c(C(F)(F)F)c1,AC50,[10],11.8 µM (active)
same,outcome,[3],inactive
same,outcome,[11],inactive
same,outcome,[6],inactive
CCN(CC)C(=O)c1ccc(C2=CC3(CCNCC3)Oc3cccc(O)c32)cc1,outcome,[10],inactive
same,outcome,[2],inactive
same,outcome,[3],inactive
same,outcome,[11],inactive
same,outcome,[5],inactive
same,fold change,"[7]; stronger effect = lower value, cell number ratio, induced over uninduced",0.925 (inactive)
same,fold change,[7]; [27],0.955
same,cell count,[7]; [28],8090
same,cell count,[7]; [29],8740
same,z-score,[8]; [30],-0.509 (inactive)
same,z-score,[8]; [31],0.582
